According to PubChem BioAssay AID463173 (ICCB-Longwood Screening Facility, Harvard Medical School, 2010):
The whole screen tested about 52,000 compounds, of which about 1,700 (3.3%) were called active. Rule as the data show it: active = survival mostly below about 52% (no sharp cut-off); inactive = mostly above about 56%. This excerpt belongs to a sample that is enriched for actives.

system: Wild type; experiment: S. aureus survival, RN4220 and DeltatarO strains – OD600, teichoic acid synthesis inhibitors, primary screen (AID 463173); settings: S. aureus RN4220 wild type/DeltatarO growth, OD600, 18 h, active compounds read low, screened at 18.75 µg/mL (by protocol)

| SMILES | survival |
| --- | --- |
| CCOC(=O)c1c(NC(=O)CN(CC)CC)sc2c1CCC/C2=N\O | 112% (inactive) |
| COc1ccc(S(=O)(=O)n2nc(C)c(S(=O)(=O)N3CCCCC3)c2C)cc1 | 63% (inactive) |
| O=C(Nc1ccccc1)C(Cc1ccccc1)N1Cc2ccccc2C1=O (stereo unspecified) | 90% (inactive) |
| Cc1ccccc1Nc1c(-c2ccccc2)nc2cccc(C)n12 | 73% (inactive) |
| COc1cc(C)c(Cl)cc1S(=O)(=O)NCCc1c(C)[nH]c2ccccc12 | 73% (inactive) |
| Cc1c(Cl)cccc1NC(=O)CCS(=O)(=O)c1ccc2c(c1)CC(C)N2C(=O)C1CC1 (stereo unspecified) | 85% (inactive) |
| CCCNC(=O)c1ccc2c(c1)sc1nc(-c3ccc(C)cc3)cn12 | 103% (inactive) |
| CCOC(=O)Cn1c(=O)n(CC2CCCO2)c2nc(-c3ccc(OCC)cc3)nc(C(N)=O)c21 (stereo unspecified) | -4% (active) |
| COc1ccc(CC(=O)NCCS(=O)(=O)N2CCN(c3ccccc3F)CC2)cc1OC | 66% (inactive) |
| CCOC(=O)NNC(=O)C1CCC(C)CC1 (stereo unspecified) | 64% (inactive) |
| O=C(Nc1c(C(=O)N2CCN(c3ccc(F)cc3)CC2)oc2ccccc12)c1ccco1 | 88% (inactive) |
| CCCN1CCN(CCCNC(=O)c2cc3c(s2)-c2ccccc2OC3)CC1 | 83% (inactive) |
| CCCc1oc(C(=O)O)cc1CN1CCOCC1 | 117% (inactive) |
| CCOC(=O)CSc1nc2ccc(NC(=O)c3cccc(F)c3)cc2s1 | 87% (inactive) |
| CN(C(=O)CSc1nc2ccc(NC(=O)c3cccs3)cc2s1)c1ccccc1 | 77% (inactive) |
| CCc1nn2c(=O)cc(COC(=O)c3ccc(NC(=O)C4CCCCC4)cc3)nc2s1 | 68% (inactive) |
| N#C/C(=C/c1ccc(Cl)cc1)c1nc(-c2ccc(Br)cc2)cs1 | 83% (inactive) |
| CNS(=O)(=O)c1cn(CC(=O)N2CCN(c3cc(C)ccc3C)CC2)cc1S(=O)(=O)NC | 83% (inactive) |
| Cc1nnc(NC(=O)CSc2nccn2Cc2ccc(Cl)cc2)s1 | 118% (inactive) |
| COc1ccccc1CNc1nc(-c2ccco2)nn1C(=O)c1cc(OC)c(OC)c(OC)c1 | 69% (inactive) |
| O=C(NC1CCCCC1)c1cccnc1Nc1ccccc1F | 113% (inactive) |
| Cc1ccc(S(=O)(=O)NCC2CCC(C(=O)NCc3ccc(F)cc3)CC2)cc1 (stereo unspecified) | 75% (inactive) |

| SMILES | survival |
| --- | --- |
| Cc1ccccc1CNC(=O)c1ccc(Cn2c(SCc3ccccc3)nc3cccnc32)cc1 | -2% (active) |
| Cc1ccc(NC(=O)N2CCC(n3c(C)nc4cccnc43)CC2)c(Cl)c1 | 71% (inactive) |
| CCCC(=O)Nc1ccc(Cl)c(NC(=O)c2cccnc2Cl)c1 | 114% (inactive) |
| Cc1ccc(Cl)cc1N1CCN(C(=O)C2CCN(Cc3nc(-c4cccc(Cl)c4)oc3C)CC2)CC1 | -4% (active) |
| CCC(c1nnnn1C1CCCC1)N1CCN(Cc2ccccc2)CC1 (stereo unspecified) | 104% (inactive) |
| COc1cccc(CNC(=O)c2ccc3c(c2)c(C)c(C)n3Cc2ccccc2)c1 | 72% (inactive) |
| O=C(Nc1ccc(Cl)c(-c2nc3ccccc3o2)c1)c1cccc2c(Cl)cccc12 | 67% (inactive) |
| CC(=O)c1cccc(NC(=O)[C@H](Cc2ccccc2)N2Cc3ccccc3C2=O)c1 | 81% (inactive) |
| Cc1ccc(C(=O)Nc2c(C(=O)NC(C)(C)C)oc3ccccc23)cc1 | 0% (active) |
| COc1ccccc1NC(=O)C1CCN(C(=O)c2ccccc2)CC1 | 94% (inactive) |
| CCCOc1ccc(NC(=O)CC2C(=O)N(c3ccccc3)C(=O)N2Cc2ccc(F)cc2)cc1 (stereo unspecified) | -1% (active) |
| O=C(CSc1nc2c([nH]c3ccccc32)c(=O)n1-c1ccccc1)N1CCOCC1 | 75% (inactive) |
| CCN(CC)CCNC(=O)c1ccc2c(=O)n3nc(Nc4cccc(Cl)c4C)sc3nc2c1 | 153% (inactive) |
| CCOC(=O)c1cccc(NC(=O)CCSCCc2ccccn2)c1 | 68% (inactive) |
| COc1cc(OC)c(NC(=O)c2c(C)oc3nc(C)nc(N4CCOCC4)c23)cc1Cl | 81% (inactive) |
| Cc1ccc(C)c(N2CCN(C(=O)C3CCCN(Cc4nc(-c5cccc(Cl)c5)oc4C)C3)CC2)c1 (stereo unspecified) | 81% (inactive) |
| COc1cccc(N2CCN(C(=O)c3cnc4c(-c5ccc(F)cc5)c(C)nn4c3C)CC2)c1 | -6% (active) |
| O=C(Nc1ccccc1C(F)(F)F)N1CC=C(c2c[nH]c3ccccc23)CC1 | 127% (inactive) |
| Cc1ccc(CNC(=O)c2cc(S(=O)(=O)N3CCCCCC3)cn2C)cc1 | 81% (inactive) |
| Cc1nn(C(=O)c2cccc(F)c2)c(C)c1S(=O)(=O)N1CCCCCC1 | 84% (inactive) |
| Cc1ccc(NC(=O)c2cc(S(=O)(=O)N3CCCCC3)c[nH]2)cc1N(C)C | 87% (inactive) |
| COc1ccc2c(CNCCc3cccs3)c(C(=O)O)n(Cc3ccc(F)cc3Cl)c2c1 | 115% (inactive) |

| SMILES | survival |
| --- | --- |
| CCc1ccccc1NS(=O)(=O)c1ccc2[nH]cc(C(=O)N3CCCCC3)c(=O)c2c1 | 127% (inactive) |
| CC(C)CCNC(=O)c1ccc2c(c1)N(C)C(=O)c1ccccc1S2 | -6% (active) |
| CCCCOc1ccc(CNC(=O)c2cnc3sc(N4CCCCCC4)nn3c2=O)cc1 | 91% (inactive) |
| CCOC(=O)C(C)NC(=O)c1c(C)oc2ncn(CC(C)C)c(=O)c12 (stereo unspecified) | 72% (inactive) |
| Cc1ccc(OCC(=O)Nc2nnc(SCc3cc(=O)n4cc(C)ccc4n3)s2)cc1 | 1% (active) |
| Cn1c(=O)cc(OCC(=O)NCc2ccc(F)cc2Cl)c2ccccc21 | 117% (inactive) |
| CCOc1ccc(NCc2nc3ccccc3n2CCOc2ccc(C)cc2)cc1 | -20% (active) |
| O=C(NC1CCCCC1)c1ccco1 | 102% (inactive) |
| Cc1nn(-c2nc(-c3ccc(F)cc3)cc(C(F)(F)F)n2)c(C)c1Br | -2% (active) |
| CCc1ccc2occ(CC(=O)N(Cc3ccccc3)C3CCS(=O)(=O)C3)c2c1 (stereo unspecified) | 77% (inactive) |
| N#CCOc1nc(OCC#N)nc(OCC#N)n1 | -1% (active) |
| COCCCNC(=O)C1CCN(c2ncnc3c2nc2n3CCCCC2)CC1 | 89% (inactive) |
| CCCCS(=O)(=O)c1oc(-c2ccc(F)cc2)nc1S(=O)(=O)c1ccc(C)cc1 | 33% (inactive) |
| Cc1nc(-c2ccc(C)c(N3CCN(C(=O)Nc4ccc(Br)cc4)CC3)c2)no1 | -1% (active) |
| O=C(Nc1cccc(C(F)(F)F)c1)c1ccc2snnc2c1 | 118% (inactive) |
| CCCCN(C)CCNC(=O)Cn1ncc2c([nH]c3ccccc32)c1=O | 0% (active) |
| Cc1ccc(Cn2c(CCNC(=O)c3cccc(C)c3)nc3ccccc32)cc1 | 68% (inactive) |
| Cc1ccc(OCCCCn2nnc3sc4c(c3c2=O)CCC(C)C4)cc1 (stereo unspecified) | 94% (inactive) |
| Cc1ccc(NC(=O)Cn2nc(C(F)(F)F)c3c2CCC3)cc1C | 81% (inactive) |
| CCN(C(=O)CSc1nnc(-c2cc(OC)c(OC)c(OC)c2)o1)c1ccccc1 | 87% (inactive) |
| Cn1c(=O)n(C)c2cc(N3CCOCC3)c(NS(=O)(=O)c3ccc(Cl)cc3)cc21 | 93% (inactive) |
| CCc1cnc2c(c1SCC(=O)NCc1ccc(C)cc1)c(=O)n(C)c(=O)n2C | 67% (inactive) |
